Consider 40 compounds from PubChem BioAssay (NCI).

Each structure is given as a SMILES string. The panel holds about 83,000 compounds, 20% with a hit somewhere; the sample as a whole holds those more often.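 Single-concentration screen, 48 h exposure, 96-well plates. Endpoint: percent growth. Below 10 = active.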 Active and inactive are the calls of the source.

The subject of the assay is MOLT-4 leukemia. The assay is described as follows: NCI-60 one-dose screen, 48 h (100 = growth as untreated, 0 = no growth, -100 = all killed). As to conditions: 10 µM unless noted. Here is the method:
Growth inhibition of the MOLT-4 human tumor cell line is measured as a screen for anti-cancer activity. Cells are grown in 96 well plates and exposed to the test compound for 48 hours. Compounds are tested at a single concentration, which is 10^-5 M for most compounds. The reported endpoint is percent growth (GI% or GIPRCNT), where numbers from 0 - 100% represent growth inhibition, and numbers from -100% - 0 represent cell death. For example, a value of 40 represents 60% growth inhibition. A value of 0 means no net growth occurred over the course of the experiment. A value of -40 indicates 40% of cells at the beginning of the experiment died by the end of the experiment. A value of -100 means all cells are dead at the end of the experiment.
NCI-60 Human Tumor Cell Lines Screen was performed using the standard one-dose NCI protocol, which is described in more detail at https://dtp.cancer.gov/discovery_development/nci-60/default.htm.
Compounds with GIPRCNT values below 10 were considered active. Activity score was based on GIPRCNT using the following formula: […]
Score is 0 for GIPRCNT values of 100 or above, 50 for GIPRCNT values of 0, and 100 for GIPRCNT values of -100.
Consider `COC(=O)c1c2c(n3ccccc13)C(=O)c1ccccc1C2=O`, for which the growth was 35.5% (inactive).
Regarding `COc1ccc(/C=C2\CN(C(=O)C(Cl)Cl)C/C(=C\c3ccc(OC)cc3)C2=O)cc1`, the growth is 5.42% (active).
To `O=C1Nc2ccccc2/C1=C\c1c[nH]c2ccc(Br)cc12` belongs 62.1% (inactive).
Take `N#Cc1cccc(C2C3=C(COC3=O)N(CCO)c3cc4c(cc32)OCO4)c1` (stereo not given): the growth is 24.8% (inactive).
For `CCCCNc1nnc2n(Cc3ccccc3)c(=O)c3c4c(sc3n12)CCCC4`, the growth is 10.4% (inactive).
For the compound `C=C1C(=O)O[C@H]2[C@H]1CC/C(COC(=O)CSCSCC(=O)OC/C1=C/CC[C@@]3(C)O[C@H]3[C@H]3OC(=O)C(=C)[C@@H]3CC1)=C\CC[C@@]1(C)O[C@@H]21`, the growth was -15.3% (active).
As for `CN(Cc1cnc2nc(N)nc(N)c2n1)c1ccc(C(=O)NC(CCC(=O)O)C(=O)O)cc1Br` (stereo not given), the growth was 30.5% (inactive).
`CC(C)(C)c1cc(Cl)c(O)c(CNCCO)c1`: the growth was 115% (inactive).
To `CCOC(=O)c1[nH]c2c(c1C)-c1[nH]c(=O)c(S(=O)(=O)c3ccccc3)cc1SC2` belongs 57.3% [100 µM] (inactive); to `O=C(Cc1cccc(OC(F)(F)F)c1)Nc1ccc(CCCCc2nnc(NC(=O)Cc3ccccn3)s2)nn1`, 43.8% (inactive).
As for `CC1C(/C=N/NC(N)=S)C(C#N)(C#N)C1(C#N)C#N` (stereo not given), the growth was 88.8% (inactive).
`O=C1c2ccccc2C(=O)c2c1cc1c(c2[N+](=O)[O-])OCO1`: the growth was 28.7% (inactive).
As to `Oc1c(CN2CCCC2)cc(CSCc2ccccc2)c2cccnc12`, the growth is -14.4% (active).
With `C#CCNC(=O)[C@]1(C)CCC[C@@]2(C)[C@H]1CC=C1C=C(C(C)C)CC[C@@H]12`, the growth is 87.9% (inactive).
Consider `Fc1cc(Nc2ccc3c(OCCCN4CCOCC4)cccc3n2)ccc1Cl`, for which the growth is 3.8% (active).
For the compound `CC1=C(CCC(C)NCc2ccc(OCCCN3CCCCC3)cc2)C(C)(C)CCC1` (stereo not given), the growth was -41.7% (active).
With `CCCCNc1cc(-c2cn[nH]c2-c2cc(C)cc(OC)c2)nc(-c2cccnc2)n1`, the growth is 82.6% (inactive).
For `CS(=O)(=O)c1nnc(-c2ccccc2)s1` the value was 88.1% (inactive); for `COC(=O)c1c2c(c(C)[n+]([O-])c1C)C(=O)C(NCc1ccc(OC)cc1)=CC2=O`, 0.904% (active).
With `CS(=O)(=O)c1ccc(NC(=O)c2ccccc2)nc1`, the growth was 71.3% (inactive).
`Clc1ccccc1-c1cnn2cc(-c3ccccc3)cnc12`: the growth was 83.7% (inactive).
For `COc1ccc(C(=O)/C=C/c2ccc(Cl)cc2)cc1S(=O)(=O)Nc1c(N)nc(SC)[nH]c1=O` the value was 59.8% (inactive); for `C#COc1cccc(Nc2ncnc3cc(NC(=O)[C@@H](C)Cl)ccc23)c1`, 11.4% [6.25 µM] (inactive).
Regarding `CC1C=CC(OC(=O)C(C)(O)CCC(O)(C(=O)OC2CC(O)C(C(C)C)CC2(C)O)C(C)C)(C(C)C)CC1` (stereo not given), the growth was -46.4% [4.63 µM] (active).
Consider `O=C(O)[C@@H](Cc1ccc2ccccc2c1)NC(=O)n1c2ccccc2c2ccccc21`, for which the growth is 24.5% (inactive).
As for `O=C1/C(=C/c2ccccn2)NC(=S)N1c1ccccc1Cl`, the growth is 33.4% (inactive).
As to `C=CC(=O)Nc1ccc(Oc2nccc(Nc3nnc(-c4ccc(C)cc4)s3)n2)cc1`, the growth was 68.6% (inactive).
On to `CC(=O)Oc1ccc(OC(C)=O)c2ccccc12`, for which the growth was -13.9% (active).
`Cc1ccc(-c2nc(SCc3nc4cc(Cl)c(Cl)cc4[nH]3)[nH]c(=O)c2C#N)cc1`: the growth is 101% (inactive).
For `Oc1ccc(/C=C/c2ccc(O)cc2)cc1` the value was 74.9% (inactive); for `CCN1CCN(CCNc2nccc(-c3c(-c4ccc(F)c(OC)c4)nc4sccn34)n2)S1(=O)=O`, 81.8% (inactive); for `O=C(/C=C(O)/C=C/c1cccc2[nH]ccc12)/C=C/c1cccc2[nH]ccc12`, 59.2% (inactive).
To `CSc1nn2c(-c3ccc4ccccc4c3)ccnc2c1C#N` belongs 28.5% (inactive); to `Cc1ccc(-c2nc(N3CCNCC3)c3oc(-c4ccc(C)cc4)nc3n2)cc1`, -72.6% (active); to `C=C(C)[C@@H]1CC[C@]2(COC(C)=O)CC[C@]3(C)[C@H](CC[C@@H]4[C@@]5(C)CCCN(C(C)=O)C(C)(C)[C@@H]5CC[C@]43C)[C@@H]12`, -9.89% (active).
In the case of `CC1=C2[C@@H](CC1)[C@]1(C)O[C@@](C3CCCCC3)(C[C@H]1OC(=O)CO)[C@H]2OC(=O)/C=C/c1ccccc1`, the growth was 67.9% (inactive).
For `COc1ccc(/C=C/C(c2cc(OC)c(OC)c(OC)c2)n2cncn2)cc1` (stereo not given) the value was 39.4% (inactive).
For `COc1ccc(/C=C/C(=O)c2cc3c(N)c(C(=O)Nc4cccc(Cl)c4C)sc3nc2C)cc1` the value was 19% (inactive); for `O=C(CCCCCCN1CC(=O)N2[C@H](c3ccc(Cl)cc3)c3[nH]c4ccccc4c3C[C@@H]2C1=O)NO`, 4.87% (active); for `COc1ccc(/C=C/C(=O)c2cc(OC)c(OC)c(OC)c2)cc1OCC(=O)Nc1nc2ccc(OC(F)(F)F)cc2s1`, 0.429% (active).
